Consider six molecules from PubChem BioAssay.

“And” between values parts separate entries of the source, which are not always exact repeats. Equal values may be shown once. The source made the active and inactive calls. Unless noted, how the calls were made is not given here.

The nature of test [1]: liver-stage malaria parasite growth inhibition, primary screen, cell-based, HepG2, luciferase luminescence, HepG2 viability (AID 624349; in the data active means parasite load remaining mostly below about 12%, no sharp cut-off; inactive means mostly above about 10%;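 further: 100% = mean of DMSO negative control wells on the same plate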). As to conditions: P. berghei liver stage in HepG2, luciferase luminescence, concentration not given here; parasite load remaining: stronger effect = lower value; viability: measured here: HepG2 viability without parasites.
Test [2] can be described thus: Cy5 fluorescence interference with SSB-bound oligo, artefact control for HCV NS3 helicase inhibitor project, biochemical, NIH Clinical Collection, E. coli SSB (AID 743268).
Test [3] relates to Hepatitis C virus NS3 helicase. Put plainly: HCV NS3 helicase inhibitors, primary screen, biochemical, fluorescence polarization, NIH Clinical Collection (AID 743270). As to conditions: NS3 helicase binding to Cy5-dT15 DNA, stronger effect = higher value, concentration not given here. On the technique in general: Polarisation of emitted light reports the rotation of a fluorescent probe.
Test [4] has as its target Single-stranded DNA-binding protein (Escherichia coli (strain K12)) (UniProt P0AGE0). Put plainly: E. coli SSB displacement from DNA, counter-screen for HCV NS3 helicase inhibitor project, biochemical, fluorescence polarization, NIH Clinical Collection (AID 743271; in the data active means inhibition above about 28%). As to conditions: stronger effect = higher value, concentration not given here. (In general: A counterscreen serves to expose hits that act by an unwanted route or on another target.)

The nature of test [5]: fluorescence interference in NS3h assay format, artefact control for HCV NS3 helicase inhibitor project, biochemical, NIH Clinical Collection (AID 743272).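 Further: HCV NS3 helicase with a Cy5 labelled single stranded DNA probe.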 The settings on record: fluorescence interference counterscreen, stronger effect = lower value.
In test [6] the test system is Neuropilin-2 / VEGF-C interaction (human). Description: inhibitors of NRP2–VEGF-C binding, biochemical, microplate binding format, z-score (AID 743281). The settings on record: microplate NRP2/VEGF-C binding assay; stronger effect = lower value.
Test [7] in a line: stimulators of nuclear beta-catenin in C2C12, primary screen, imaging, WNT3A-conditioned medium, mouse C2C12, NPC library (AID 1117326; in the data active means nuclear beta-catenin stimulation mostly above about 4.2%, no sharp cut-off; inactive means mostly below about 10%). As to conditions: stronger effect = higher value.
A short description of test [8]: stimulators of insulin release from INS-1E, primary screen, cell-based, 5 mM glucose, NPC library (AID 1117329;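 active means compound raises insulin release from rat beta cells at 5 mM glucose, no numeric limit stated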). As to conditions: rat INS-1E insulin secretion, at 10 µM, stronger effect = higher value.
The nature of test [9]: growth inhibition of GSK3B-pretreated HCT116 cells – cell-based, CellTiter-Glo, 0.2 to 20 µM (AID 1117336;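 active means compounds lowering colon cancer cell viability after pretreatment blocking the GSK3B kinase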). As to conditions: HCT116 viability after GSK3B inhibitor, at 20 µM, stronger effect = higher value. In general terms: In ATP-based viability assays light output follows the ATP content of the culture.
Test [10] can be described thus: inhibition of endothelial tube formation, primary screen, imaging, VEGF stimulated, CD31 staining, tube area, NPC library (AID 1117340;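 active means compound that reduces growth-factor-driven endothelial tube area in a mixed cell culture, no cutoff stated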). As to conditions: VEGF-stimulated ADSC/ECFC co-culture, at 10 µM, stronger effect = higher value.
Test [11] is described as follows: glucagon-like peptide 1 release enhancers, primary assay, NCI-H716 cell line, NPC library (AID 1117341;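 active means compound raises GLP1 secretion from the human gut endocrine cells, with no numeric limit stated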). As to conditions: NCI-H716 cells, at 10 µM, stronger effect = higher value.
The nature of test [12]: HCT116 colon cancer cell growth inhibition, primary screen, CellTiter-Glo luminescence, NPC library (AID 1117342;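 active means compounds that lower survival of HCT116 colon cancer cells in the luminescence readout, no numeric limit stated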). As to conditions: at 20 µM (top of the series).
Test [13] is described as follows: CellTiter-Glo luminescent readout of SW480 viability loss, NPC library primary (AID 1117343;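 active means compounds that lower viability of the colon cancer cells in the luminescence readout, with no numeric limit stated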). The settings on record: CellTiter-Glo luminescence; at 20 µM (top of the series).
The nature of test [14]: decreased DLD-1 cellular survival, CellTiter-Glo luminescent readout, NPC compound collection, primary HTS (AID 1117346;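 active means compounds that lower survival of DLD-1 colon cancer cells in the luminescence readout, no cutoff given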). The settings on record: DLD-1 viability, CellTiter-Glo luminescence; at 20 µM (top of the series).
Test [15] relates to Hepatitis C virus NS3 helicase. Put plainly: HCV NS3 helicase inhibitors, primary screen, biochemical, fluorescence polarization, LOPAC1280 library (AID 687035; in the data active means inhibition above about 37%). As to conditions: Purified HCV NS3 helicase, Cy5-dT15 ssDNA binding fluorescence polarization; stronger effect = higher value; concentration not given here.
A short description of test [16]: Cy5 fluorescence quenching or enhancement artefacts, artefact control for HCV NS3 helicase inhibitor project, biochemical, LOPAC1280 (AID 687037). The settings on record: Cy5-DNA-NS3h complex fluorescence interference counterscreen.

As to `CCC1=C(C)CN(C(=O)NCCc2ccc(S(=O)(=O)NC(=O)NC3CCC(C)CC3)cc2)C1=O` (configuration not stated), the parasite load remaining in test [1] is 156% (inactive) and 92.3% (inactive) and 45.4% (inactive). Besides, in test [1], the viability (commonly a read-out of living cells in per cent, often relative to untreated cells) is 98.1% and 72.7% and 68.5%. The fluorescence ratio was 0.97 (inactive) in test [2] and 0.96 (inactive) in test [5]. Moreover, the inhibition (commonly the relative decrease from the control value, in per cent) in [3] was -1.09% (inactive); in test [4] it was 0.39% (inactive). Further, the z-score in test [6] is 1.17 (inactive). Moreover, the nuclear beta-catenin stimulation in [7] (at 10 µM) is 1% (inactive); in [7] (stimulation, at 2 µM), -1.7%. Also, the insulin secretion stimulation in test [8] was 29.4% (active). Also, the viability decrease in test [9] was 34.1% (inactive). Further, the tube area decrease in test [10] was -7.2% (inactive). Further, the GLP1 secretion stimulation in [11] was 2.3% (inactive). In [12], the inhibition of viability is 2.4% (inactive). Also, the viability decrease (inhibition) was 17.1% (inactive) in test [13] and 7.8% (inactive) in [14].

As to `COc1cc2nc(N3CCN(C(=O)C4CCCO4)CC3)nc(N)c2cc1OC` (configuration not stated), the inhibition in test [15] was -3% (inactive); in [3] it was 0.4% (inactive) and -6.82% (inactive); in test [4] it was -3.18% (inactive) and 1.05% (inactive). The fluorescence ratio (interference) in test [16] is 1 (inactive). For the same molecule, the fluorescence ratio in test [2] was 0.99 (inactive) and 1.03 (inactive); in [5] it was 0.95 (inactive) and 1.02 (inactive). Moreover, the z-score in test [6] was -0.533 (inactive). Besides, the nuclear beta-catenin stimulation in test [7] (at 10 µM) is 0.8% (inactive); in [7] (stimulation, at 2 µM) it was 1.4%. For the same molecule, the insulin secretion stimulation in test [8] was 0.35% (inactive). In addition, in test [9], the viability decrease is 7.5% (inactive). Besides, in test [10], the tube area decrease was 9.3% (inactive). Besides, the GLP1 secretion stimulation in test [11] was 1.3% (inactive). In addition, the inhibition of viability in [12] is -9.1% (inactive). For the same molecule, the viability decrease (inhibition) in test [13] is -2.8% (inactive); in test [14], 5.5% (inactive).

Take `CCOC(=O)OC(C)OC1=C(C(=O)Nc2ccccn2)N(C)S(=O)(=O)c2ccccc21` (configuration not stated): the parasite load remaining in [1] is 75.6% (inactive) and 16.2% (inactive). In [1], the viability was 78.8% and 73%. In addition, the fluorescence ratio in [2] was 0.97 (inactive); in test [5] it was 0.96 (inactive). The inhibition in test [3] is -2.84% (inactive); in [4], -0.39% (inactive). Further, the z-score in test [6] is -0.884 (inactive). Also, the nuclear beta-catenin stimulation was 0.7% (inactive) in test [7] (at 10 µM) and -0.8% in [7] (stimulation, at 2 µM). For the same molecule, the insulin secretion stimulation in [8] is 0.55% (inactive). The viability decrease in test [9] was 5.8% (inactive). The tube area decrease in test [10] was -1.1% (inactive). For the same molecule, in [11], the GLP1 secretion stimulation is 1% (inactive). For the same molecule, the inhibition of viability in test [12] is 8.6% (inactive). Besides, the viability decrease (inhibition) was -18.8% (inactive) in test [13] and -0.2% (inactive) in test [14].

In the case of `Cc1cccc(C)c1OCC(C)N` (configuration not stated), the figures for the inhibition in test [15], in test [3] and in [4] were -2% (inactive), -4.09% (inactive) and -4.29% (inactive), respectively. Further, the fluorescence ratio (interference) in test [16] is 1 (inactive). Besides, the results for the fluorescence ratio in [2] and in test [5] were 1.06 (inactive) and 1.04 (inactive), respectively. In addition, the nuclear beta-catenin stimulation in test [7] (at 10 µM) is 1.9% (inactive); in test [7] (stimulation, at 2 µM) it was 2.4%. In [8], the insulin secretion stimulation was 4.3% (inactive). Moreover, the viability decrease in test [9] was 3.4% (inactive). For the same molecule, the tube area decrease in test [10] was -2% (inactive). Also, the GLP1 secretion stimulation in test [11] is -4.1% (inactive). Also, in test [12], the inhibition of viability is 5.27% (inactive). The viability decrease (inhibition) in [13] is -7.7% (inactive); in test [14], 4.3% (inactive).

Regarding `COc1cc2nc(N3CCN(C(=O)C4COc5ccccc5O4)CC3)nc(N)c2cc1OC` (configuration not stated), the inhibition in test [15] was -4% (inactive); in [3], -1.36% (inactive); in [4] it was -2% (inactive). For the same molecule, in test [16], the fluorescence ratio (interference) is 1 (inactive). Besides, the fluorescence ratio in test [2] was 1.06 (inactive); in [5] it was 0.9 (inactive). Moreover, the nuclear beta-catenin stimulation in [7] (at 10 µM) is 38% (inactive); in [7] (stimulation, at 2 µM) it was 2.3%. The insulin secretion stimulation in test [8] is -0.7% (inactive). In addition, the viability decrease in test [9] is 100% (active). For the same molecule, in test [10], the tube area decrease is 85.3% (active). Besides, the GLP1 secretion stimulation in [11] is 25.7% (active). In addition, the inhibition of viability in test [12] is 101% (active). Also, the values for the viability decrease (inhibition) in test [13] and in test [14] were 142% (active) and 103% (active), respectively.

With `COc1ccc(CC2c3cc(OC)c(OC)cc3CC[N+]2(C)CCC(=O)OCCCCCOC(=O)CC[N+]2(C)CCc3cc(OC)c(OC)cc3C2Cc2ccc(OC)c(OC)c2)cc1OC` (configuration not stated), the fluorescence ratio in [2] is 1.03 (inactive); in test [5], 1.02 (inactive). In addition, the inhibition was -1.09% (inactive) in test [3] and 1.97% (inactive) in test [4]. In test [6], the result was inactive. For the same molecule, the nuclear beta-catenin stimulation in test [7] (at 10 µM) is 21.5% (inactive); in test [7] (stimulation, at 2 µM), 0.3%. For the same molecule, the insulin secretion stimulation in test [8] is 13.1% (inactive). Moreover, the viability decrease in test [9] is 65.7% (active). Also, in test [10], the tube area decrease was 44.4% (active). Also, the GLP1 secretion stimulation in test [11] was -3% (inactive). For the same molecule, in test [12], the inhibition of viability is 6.9% (inactive). In addition, the viability decrease (inhibition) was 81.7% (active) in test [13] and 51.9% (active) in [14].
